Source: PubChem
HP1b chromo inh: HP1-beta chromodomain-methylated histone interaction inhibition; P83916; AlphaScreen HP1-beta / biotin-H3K9me3 peptide binding; hit rate 0.56% among 390,000; Potency, µM (doses to about 114 µM), for the others: at the highest dose activity change, negative = inhibition, actives largely listed as inhibitors; note: nearly all actives have a fitted effect of over 70% in size
Target sequence (P83916 whole entry, looked up): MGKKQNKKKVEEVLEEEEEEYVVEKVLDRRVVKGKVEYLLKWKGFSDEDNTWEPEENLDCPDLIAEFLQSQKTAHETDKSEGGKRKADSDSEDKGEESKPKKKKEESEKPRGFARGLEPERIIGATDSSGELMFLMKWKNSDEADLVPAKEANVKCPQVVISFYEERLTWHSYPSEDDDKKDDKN
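Compound inhibition of the preformed complex between 50 nM HP1-beta and 50 nM biotinylated H3K9me3 peptide was read by AlphaScreen. Buffer was PBS pH 7.4 with 0.01% Tween-20. Incubations ran 30 min at room temperature, with 10 ug/mL donor/acceptor beads.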
PLK1 PBD inh: inhibitors of human PLK1 polo-box domain binding; Potency, µM, for the others: max response, negative = inhibition, usual class: inhibitors; P53350; Plk1 PBD binding of FITC phosphopeptide, fluorescence polarization; hit rate 2.8% among 360,000; note: series mostly up to about 57 µM; % is set by controls: 0 for no effect and ±100 for the full control effect; nearly all actives have a fitted effect of over 65% in size
Sfp inh: blocks B. subtilis Sfp PPTase activity; Q9F4F7; Biochemical Sfp PPTase activity, qHTS; Potency, µM, without a hit: largest response in the series, negative = inhibition, hits mostly inhibitors; hit rate 3.5% among 310,000; AID 1490;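 note: the enzyme is Sfp with the accession as filed and its product quenches rhodamine fluorescence; 0% = enzyme reaction without inhibitor and -100% = no enzyme wells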
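Fluorescence-quenching assay: 15 nM Sfp-PPTase preincubated 15 min at room temperature with compound, then 5 uM rhodamine-CoA and 12.5 uM BHQ-2-labelled YbbR peptide added. Fluorescence (ex 525/em 598 nm) read at start and after 30 min; difference gives rate.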
BAZ2B inh: blocks human BAZ2B. AlphaScreen BAZ2B-H3K14Ac peptide displacement. Potency, µM (series often up to 114 µM), for the others: top-dose activity change, negative = inhibition, most hits filed as inhibitors. hit rate 4.4% among 360,000. Q9UIF8; note: % is set by controls: 0 for no effect and ±100 for the full control effect; nearly all actives have a fitted effect of over 60% in size
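Compounds, titrated to a top concentration of 110 uM, were incubated 30 min at room temperature with preformed BAZ2B/acetyl-K14 H3 peptide complex (50 nM each). Proximity signal was measured by AlphaScreen after 20 min with beads.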
JMJD2A Tudor: blocks the human JMJD2A Tudor domain | O75164 | AlphaScreen JMJD2A-Tudor / H3K4me3 peptide binding | Potency, µM (series often up to 114 µM), without a hit: top-dose activity change, negative = inhibition, actives largely listed as inhibitors | hit rate 4.4% among 390,000 | AID 504339; note: % is set by controls: 0 for no effect and ±100 for the full control effect; nearly all actives have a fitted effect of over 50% in size
G9a block: blocks human histone lysine methyltransferase G9a. Q96KQ7. G9a H3K9 monomethylation, AlphaScreen, 2 h. Potency, µM (doses to about 102 µM), without a hit: at the highest dose activity, negative = inhibition, usual class: inhibitors. hit rate 8.8% among 350,000. AID 504332; note: % is set by controls: 0 for no effect and ±100 for the full control effect; nearly all actives have a fitted effect of over 75% in size
Target sequence (Q96KQ7 913-1193 limits assumed): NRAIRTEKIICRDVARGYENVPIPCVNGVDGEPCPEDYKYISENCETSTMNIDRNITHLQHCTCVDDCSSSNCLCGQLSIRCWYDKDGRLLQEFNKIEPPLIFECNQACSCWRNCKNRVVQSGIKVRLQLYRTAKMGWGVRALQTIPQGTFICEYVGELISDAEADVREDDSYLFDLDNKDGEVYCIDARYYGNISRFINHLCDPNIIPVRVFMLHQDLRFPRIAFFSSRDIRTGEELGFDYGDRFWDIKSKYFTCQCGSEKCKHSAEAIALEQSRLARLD
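G9a (20 nM) preincubated 15 min RT with compounds, then 500 nM biotinylated H3K9 peptide and 20 uM SAM added; 2 h RT reaction. Monomethyl-H3K9 product detected by AlphaScreen with anti-H3K9me1 antibody, streptavidin donor and anti-rabbit IgG acceptor beads.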
The depositor's hits bear a star; [ ] = another dose, or the depositor's remark. An excerpt weighted towards active compounds, which were near 12% of everything screened. Calls come from the whole dose curve; as a rule, active = well fitted curve in the direction sought with a large enough effect; inconclusive = small, poorly fitted or top-dose-only effect, or another doubt; inactive = no such curve, though single readings can be large; an effect the other way counts as inactive or inconclusive. Potency is the fitted concentration of half-maximal effect.

CCCC1O[C@@H]2C[C@H]3[C@@H]4CCC5=CC(=O)C=C[C@]5(C)[C@H]4[C@@H](O)C[C@]3(C)[C@]2(C(=O)CO)O1 (stereo not given in full) was read as HP1b chromo inh 25.9%, PLK1 PBD inh -11.5%, Sfp inh -17.6%, BAZ2B inh -1.6%, JMJD2A Tudor -21.6% and G9a block -14.9%[59 µM].
Screening c1cc2c(cnc3cscc32)s1 returned HP1b chromo inh 40.8%, PLK1 PBD inh 1.1%, Sfp inh -15.2%, BAZ2B inh -37.2%, JMJD2A Tudor -9.7% and G9a block 14.1µM*.
For O=C(NC(=S)NCCN1CCOCC1)c1ccc(F)cc1 the results were HP1b chromo inh 40.3%, PLK1 PBD inh 0.9%, Sfp inh 6.1%, BAZ2B inh -4.2%, JMJD2A Tudor 1.4% and G9a block 3.1%.
`COC(=O)CC1C(=O)NCCN1C(=O)c1ccc(Cl)cc1` (stereo not given) gave HP1b chromo inh 0.9%, PLK1 PBD inh -16.3%, Sfp inh -16.0%, BAZ2B inh 10.7%, JMJD2A Tudor -0.7% and G9a block 4.9%.
O=C1CCCC2=C1C(c1cccs1)Nc1ccc3ncccc3c12 (stereo not given) was read as HP1b chromo inh 4.5%, PLK1 PBD inh -3.2%, Sfp inh -15.2%, BAZ2B inh -21.3%, JMJD2A Tudor -16.9% and G9a block 9.8%[12.7 µM].
`O=c1c2ccccc2n2c(=S)[nH]nc2n1-c1ccccc1` gave HP1b chromo inh inconclusive, PLK1 PBD inh 21.2µM*, Sfp inh 44.7µM*, BAZ2B inh inconclusive, JMJD2A Tudor 3.16µM* and G9a block 5.01µM*.
For COc1cccc(NC(=O)CN(C)C(=O)c2cc(-c3ccco3)nc3ccccc23)c1 the results were HP1b chromo inh inconclusive, PLK1 PBD inh -19.3%, BAZ2B inh 79.4µM*, JMJD2A Tudor 17.8µM* and G9a block 50.1µM*.
Screening Cc1c(NC(=O)c2cccc3c(Cl)cccc23)cccc1-c1nc2ccccc2o1 returned HP1b chromo inh 59.1%, BAZ2B inh -3.6%, JMJD2A Tudor -9.3% and G9a block 33.1%[59 µM].
Screening N#CCCN(Cc1ccccc1)C(C(=O)NC1CCCCC1)C1CC1 (stereo not given) returned PLK1 PBD inh 6.3%.
For COc1ccc(/C=C(/C#N)C(=O)Nc2cccc([N+](=O)[O-])c2)cc1C(=O)O the results were HP1b chromo inh -18.3%, PLK1 PBD inh -14.9%, Sfp inh 13.7%, BAZ2B inh inconclusive, JMJD2A Tudor -24.6% and G9a block 44.7µM*.
Screening O=S(=O)(c1cccc2c(I)cccc12)N1CCCNCC1 returned Sfp inh -22.8% and G9a block inconclusive.
Screening Cc1[nH][nH]c(=O)c1C(c1ccc(-c2ccc(F)cc2)o1)c1c(C)[nH][nH]c1=O returned HP1b chromo inh 2.1%, PLK1 PBD inh 23.8µM*, Sfp inh inconclusive, BAZ2B inh inconclusive, JMJD2A Tudor inconclusive and G9a block 25.1µM*.
COc1ccc(CCNC(=O)CSc2nc3c(sc(=S)n3-c3ccccc3)c(=O)[nH]2)cc1OC was read as PLK1 PBD inh -6.6%.
`COc1ccc(CN2C(=O)c3ccccc3C2=O)cc1C(=O)Nc1ccccc1N1CCOCC1` gave HP1b chromo inh 8.5%, PLK1 PBD inh -12.2%, Sfp inh 10.2%, JMJD2A Tudor inconclusive and G9a block 2.3%.
For O=C(NCc1ccco1)c1ccccc1-c1nc(-c2ccc(F)cc2)no1 the results were HP1b chromo inh 21.9%, PLK1 PBD inh -19.2%, Sfp inh -4.8%, BAZ2B inh -5.0%, JMJD2A Tudor -9.8% and G9a block inconclusive.
COc1ccccc1C(=O)Nc1cccc(OCc2cc(=O)n3ccccc3n2)c1 was read as HP1b chromo inh 21.1%[57 µM], BAZ2B inh 6.7%, JMJD2A Tudor -11.0% and G9a block 5.0%[59 µM].
`CC1CCN(S(=O)(=O)c2cc(C(=O)NCc3ccc(F)cc3)n(C)c2)CC1` gave HP1b chromo inh 22.0%[57 µM], BAZ2B inh -2.7%, JMJD2A Tudor -18.8% and G9a block 13.0%[59 µM].
Screening Cc1ccc2c(c1)N(CC(=O)NC1CCC(C)CC1)C(=O)c1cccnc1O2 (stereo not given) returned HP1b chromo inh 45.4%, PLK1 PBD inh -8.7%, Sfp inh 3.6%, BAZ2B inh 0.8% and JMJD2A Tudor -9.2%.
Screening COc1ccc([N+](=O)[O-])cc1NC(=O)CCN1CCOCC1 returned HP1b chromo inh 11.9%, PLK1 PBD inh 29.9µM*, Sfp inh -1.9%, BAZ2B inh -18.1%, JMJD2A Tudor -12.1% and G9a block -6.2%.
COc1ccc(NS(=O)(=O)c2cc(NC(=O)CC3CCCC3)ccc2N2CCOCC2)cc1 was read as HP1b chromo inh -9.6%, PLK1 PBD inh inconclusive, Sfp inh 25.1µM*, JMJD2A Tudor -4.1% and G9a block inconclusive.
Screening CN(CCOC(=O)c1ccccc1)Cc1ccccc1 returned HP1b chromo inh 42.9%, PLK1 PBD inh 0.2%, Sfp inh 21.6%, BAZ2B inh 1.7%, JMJD2A Tudor 1.3% and G9a block 7.2%[59 µM].
Screening Nc1c(C(=O)NCc2cccnc2)sc(=S)n1-c1ccccc1 returned HP1b chromo inh -42.6%, PLK1 PBD inh 16.8µM*, Sfp inh 12.6µM*, BAZ2B inh -11.3%, JMJD2A Tudor inconclusive and G9a block inconclusive.
N#CCCNS(=O)(=O)c1ccc(C(=O)OCCCOC(=O)c2ccc(S(=O)(=O)NCCC#N)cc2)cc1 was read as HP1b chromo inh 36.1%, PLK1 PBD inh -7.0%, Sfp inh 20.7%, BAZ2B inh -7.2% and JMJD2A Tudor -4.1%.
Screening N#Cc1c(C#N)c(-c2ccccc2)n(-c2ccc(C(=O)O)cc2)c1N returned HP1b chromo inh 17.6%, PLK1 PBD inh -4.6%, Sfp inh 23.7%, BAZ2B inh inconclusive, JMJD2A Tudor -19.6% and G9a block 56.2µM*.
CC(/C=C/c1ccccc1)=N\Nc1nc(-c2ccccc2)cs1 was read as HP1b chromo inh -28.2%, PLK1 PBD inh -10.3%, Sfp inh -2.4%, BAZ2B inh -36.3%, JMJD2A Tudor inconclusive and G9a block -20.0%[59 µM].
For O=C(NC(=S)Nc1ccccc1Cl)c1ccco1 the results were HP1b chromo inh 4.6%, PLK1 PBD inh -9.8%, Sfp inh -12.5%, BAZ2B inh 6.3%, JMJD2A Tudor -11.3% and G9a block -5.5%.
Screening COc1ccc(Oc2ccc(/C=C/C(=O)c3ccc(O)cc3)cc2[N+](=O)[O-])cc1 returned HP1b chromo inh -23.6%, PLK1 PBD inh -5.5%, Sfp inh -2.6%, BAZ2B inh inconclusive, JMJD2A Tudor inconclusive and G9a block 39.8µM*.
